# According to PubChem BioAssay:
# The source made the active and inactive calls. Unless noted, how the calls were made is not given here.
# Legend:
# [1] = test system: Wnt5a (protein binding on small-molecule microarray); experiment: small molecules binding Wnt5a protein – biophysical, small-molecule microarray, 635/667 nm fluorescence, primary screen (AID 1142); details: 635 nm fluorescence, higher = more signal;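 further: fluorescence read at 667 nm with signal to noise per printed feature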
# [2] = ATP-based viability of Huh7 replicon cells – cell-based, CellTiter-Glo luminescence, basal, 48 h, cytotoxicity control for HCV replication inhibitor project, primary screen (AID 1143); details: higher = more signal, called active from +8 up or from −8 down;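 further: Huh7 hepatoma cells carrying a hepatitis C replication reporter with no stimulus; test concentration not given here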
# [3] = Pseudomonas biofilm growth suppression – PAO1 strain, BacTiter-Glo luminescence, LB-PBS, primary screen (AID 1144); details: P. aeruginosa PAO1 biofilm, 12 h, higher = more signal
# [4] = basal CRE-LacZ reporter activity in PC12 – cell-based, unstimulated, primary screen (AID 1145); details: no forskolin, luminescence, 4.5 h, higher = more signal, called active from +8 up or from −8 down
# [5] = forskolin-driven CRE-LacZ activity in PC12 – cell-based, CRE-LacZ reporter, forskolin-stimulated, primary screen (AID 1146); details: luminescence, 4.5 h, higher = more signal, called active from +8 up or from −8 down;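 further: PC12 cells with 6xCRE LacZ reporter stimulated by forskolin 10 µM; beta-galactosidase reporter signal reflecting CREB driven transcription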
# [6] = target: Streptavidin (Streptomyces avidinii) (UniProt P22629); experiment: compounds binding control protein streptavidin – biophysical, small-molecule microarray, 635/667 nm fluorescence, artefact control for SMM compound annotation, primary screen (AID 1147); details: higher = more signal;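 further: signal reflects streptavidin binding to arrayed compounds as a control protein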
# Chain of Streptavidin (Streptomyces avidinii) (P22629 whole entry, looked up): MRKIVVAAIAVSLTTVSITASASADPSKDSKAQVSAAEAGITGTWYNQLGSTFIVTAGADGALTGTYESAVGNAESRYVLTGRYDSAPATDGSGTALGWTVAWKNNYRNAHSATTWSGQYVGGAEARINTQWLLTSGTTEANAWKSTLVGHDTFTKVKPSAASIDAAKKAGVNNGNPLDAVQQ
# [7] = probe aInhba binding on compound microarray – biochemical, small-molecule microarray, 635/667 nm fluorescence, primary screen (AID 1148); details: higher = more signal;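 further: score merges 667nm spot fluorescence with signal-to-noise for antibody binding to printed compounds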
# Torsin-1A (Homo sapiens) [8] = target: Torsin-1A (Homo sapiens) (UniProt O14656); experiment: TOR1A wild-type binding on microarray – cell lysate, small-molecule microarray, lysate, 635/667 nm, primary screen (AID 1149); details: COS7 hTOR1A-WT lysate, 635 nm fluorescence, higher = more signal
# Chain of Torsin-1A (Homo sapiens) (O14656 whole entry, looked up): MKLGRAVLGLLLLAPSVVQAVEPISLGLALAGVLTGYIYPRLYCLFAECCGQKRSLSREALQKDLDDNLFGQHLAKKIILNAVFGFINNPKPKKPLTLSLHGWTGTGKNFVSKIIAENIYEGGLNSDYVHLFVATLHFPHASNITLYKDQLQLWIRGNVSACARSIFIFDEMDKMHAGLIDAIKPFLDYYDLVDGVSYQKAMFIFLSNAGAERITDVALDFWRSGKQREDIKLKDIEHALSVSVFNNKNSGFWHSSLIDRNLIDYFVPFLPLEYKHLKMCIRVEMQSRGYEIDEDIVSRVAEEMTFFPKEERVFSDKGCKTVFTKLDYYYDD
# Torsin-1A (Homo sapiens) [9] = target: Torsin-1A (Homo sapiens) (UniProt O14656); experiment: torsin A mutant lysate binding on microarrays – cell lysate, small-molecule microarray, COS7 lysate, 635/667 nm fluorescence, primary screen (AID 1150); details: COS7 hTOR1A mutant lysate, 635 nm fluorescence, higher = more signal;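 further: score pools 667 nm emission and signal to noise measuring lysate protein binding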
# [10] = test system: Sonic hedgehog protein (Shh); experiment: Sonic hedgehog microarray binding compounds – biochemical, small-molecule microarray, 635/667 nm fluorescence, primary screen (AID 1151); details: 635 nm fluorescence, higher = more signal;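 further: Shh protein binding to compounds spotted on small-molecule microarray slides; score combines spot fluorescence intensity with signal-to-noise across triplicate slides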
SMILES,composite z-score [1],z-score [2],z-score [3],z-score [4],z-score [5],composite z-score [6],composite z-score [7],composite z-score (Torsin-1A (Homo sapiens) [8]),composite z-score (Torsin-1A (Homo sapiens) [9]),composite z-score [10]
C=CCOC(=O)[C@H]1[C@@H]2C(=O)O[C@@H](c3ccccc3)[C@@H](c3ccccc3)N2[C@@H](c2ccc(OCCOC(=O)[C@H]3C[C@H]4C(=O)N[C@@H](CC(C)C)C(=O)N4[C@H]3c3ccc(O)cc3)cc2)[C@]12C(=O)Nc1ccc(I)cc12,0.931,-0.289 (inactive),-0.829 (inactive),-0.122 (inactive),0.535 (inactive),0.335,-0.0695,1.45,1.45,2.31
[N-]=[N+]=Nc1ccccc1C[C@]1(C(N)=O)N=C(c2ccc(OCCCO)cc2)O[C@H]1c1ccccc1,0.498,-2.27 (inactive),-0.726 (inactive),1.31 (inactive),-0.723 (inactive),0.665,0.0516,0.644,-0.0736,-1.98
C=CCN1C(=O)[C@]2(O[C@H](CCO)[C@@H]([Si](C)(C)c3ccc(OC)cc3)[C@@H]2C)c2cc(N3C(=O)c4cccc5cccc3c45)ccc21,-0.0476,-7.91 (inactive),0.00752 (inactive),23.5 (active),-2.47 (inactive),0.487,0.0214,1.13,0.0015,1.84
CCCC[C@@H]1C[C@H]1[C@@H](NC(=O)c1ccco1)c1ccc(Cl)cc1,0.202,-2.63 (inactive),0.564 (inactive),-0.561 (inactive),0.473 (inactive),2.09,0.306,0.104,0.481,-0.292
NC(=O)[C@@H]1[C@H]2C(=O)O[C@H](c3ccccc3)[C@H](c3ccccc3)N2[C@H](c2ccc(O)cc2)[C@@]12C(=O)Nc1ccc(C#CC3(O)CCCCCC3)cc12,-0.277,-0.0907 (inactive),-0.269 (inactive),0.568 (inactive),-0.301 (inactive),-1.08,-0.148,0.398,1.1,-0.323
CC(C)(C)C(=O)N[C@@H](c1ccc(Cl)cc1)[C@]1(C)C[C@H]1C1CCCCC1,0.182,-2.95 (inactive),-0.153 (inactive),0.197 (inactive),0.456 (inactive),2.44,0.634,0.895,1.18,-0.546
COC(=O)C(CC#Cc1ccc2c(c1)[C@]1(C(=O)N2)[C@H](c2ccc(O)cc2)N2[C@H](c3ccccc3)[C@H](c3ccccc3)OC(=O)[C@H]2[C@@H]1C(=O)Nc1nc2ccccc2s1)C(=O)OC,0.695,-2.01 (inactive),-1.45 (inactive),1.15 (inactive),-0.5 (inactive),0.458,0.373,1.41,1.21,1.62
C=C(CCCC)C(=O)CC[C@@H](OC(=O)c1cccnc1)c1ccc(CO)o1,0.314,-0.0785 (inactive),-0.0897 (inactive),2.41 (inactive),0.783 (inactive),1.05,-0.0774,0.984,1.74,2.04
COCCOC(=O)N1C(=O)[C@@]2(c3cc(C#CC4=CCCCC4)ccc31)[C@H](C(N)=O)[C@H]1C(=O)O[C@H](c3ccccc3)[C@H](c3ccccc3)N1[C@@H]2c1ccc(OCCO)cc1,0.14,-4.37 (inactive),-1.72 (inactive),-0.195 (inactive),-0.327 (inactive),-0.602,-0.406,0.394,0.644,1.02
CCOc1cc(C(O)C2C=CC3C(=O)N(c4ccccc4)C(=O)C3N2Nc2ccccc2)ccc1O (stereo not given),-0.206,0.318 (inactive),-0.802 (inactive),2.15 (inactive),0.838 (inactive),0.0572,-0.128,-0.577,1.66,-0.14
COc1ccc(CCNC(=O)[C@@H]2c3ccccc3C(=O)N(C3Cc4ccccc4C3)[C@H]2c2ccc(CO)cc2)cc1,-0.062,-0.221 (inactive),-0.17 (inactive),-0.0888 (inactive),-1.01 (inactive),-0.217,-0.0448,0.0114,0.067,0.13
COCCn1c(C(=O)N2CCCC2)cc2c1C[C@H]1CN(C(=O)c3ccccc3)[C@@](Cc3ccc(F)cc3)(C(=O)OC)[C@@H]21,0.45,-1.37 (inactive),-0.727 (inactive),-0.568 (inactive),-0.442 (inactive),1.8,-0.0931,1.42,2.2,-0.554
CC(C)(C)OC(=O)CC[C@]1(C(=O)NCC(O)CO)COC(c2ccc(OCCCO)cc2)=N1 (stereo not given in full),-0.05,-0.0229 (inactive),-0.904 (inactive),-0.412 (inactive),-0.0431 (inactive),0.873,-0.003,0.746,2.65,-1.31
CC(C)(C)OC(=O)CC[C@]1(C(=O)O)N=C(c2ccc(OCCCO)cc2)O[C@H]1c1ccccc1N=[N+]=[N-],0.629,-0.686 (inactive),0.448 (inactive),-0.38 (inactive),-0.658 (inactive),1.32,0.825,-0.09,0.414,-0.815
CC1CC/C=C\[C@H]2OC34C=CCN(C(C)(C)C)C(=O)[C@H]3N(CCCCCCO)C(=O)[C@@H]4C2C(=O)O1 (stereo not given in full),-0.293,0.553 (inactive),0.0917 (inactive),0.74 (inactive),-0.21 (inactive),-0.727,-0.224,-0.67,-0.433,0.611
CCCC=C(CCC)[C@@H](NS(=O)(=O)c1cccs1)c1ccc(C(=O)OC)cc1,0.247,-3.88 (inactive),0.276 (inactive),0.201 (inactive),0.91 (inactive),1.37,0.16,-0.0907,0.647,-0.168
COCCOC(=O)N1C(=O)[C@@]2(c3ccccc31)[C@H](c1ccc(O)cc1)N1[C@H](c3ccccc3)[C@H](c3ccccc3)OC(=O)[C@H]1[C@@H]2C(=O)NC[C@H](O)c1ccccc1,-0.0136,-1.03 (inactive),0.494 (inactive),0.595 (inactive),1.31 (inactive),-0.551,0.0051,0.849,0.805,0.474
O=C1OCCC/C=C\[C@H]2OC34C=CCN(CCN5CCOCC5)C(=O)[C@H]3N(CCCO)C(=O)[C@@H]4C12 (stereo not given in full),-0.196,0.732 (inactive),1.46 (inactive),-0.484 (inactive),-0.947 (inactive),-0.388,-0.292,-0.222,1.01,-0.165
COC(=O)[C@@]1(Cc2ccc(F)cc2)[C@H]2c3cc(C(=O)N4CCCC4)n(Cc4ccc(C)o4)c3C[C@H]2CN1C(=O)c1ccccc1,0.709,-2.77 (inactive),0.82 (inactive),-0.182 (inactive),-1.19 (inactive),1.39,0.0108,0.19,0.322,-0.704
O=C1OCCC/C=C\[C@H]2OC34C=CCN(Cn5nnc6ccccc65)C(=O)[C@H]3N(CCO)C(=O)[C@@H]4C12 (stereo not given in full),-0.212,-0.363 (inactive),-2.05 (inactive),-1.58 (inactive),-0.713 (inactive),-0.712,0.8,-2.75,-1.23,-0.533
Cc1ccc(C(C)CC(O)C2C=CC3C(=O)N(c4ccccc4)C(=O)C3N2Nc2ccc([N+](=O)[O-])cc2)o1 (stereo not given),0.354,-0.344 (inactive),-0.99 (inactive),0.136 (inactive),0.812 (inactive),1.71,-0.0131,-0.344,0.222,0.442
[N-]=[N+]=NCc1ccccc1C[C@]1(C(=O)N2CCOCC2)N=C(c2ccc(OCCCO)cc2)O[C@H]1c1ccccc1N=[N+]=[N-],0.774,-5.5 (inactive),-0.447 (inactive),-0.0017 (inactive),-1.86 (inactive),0.808,0.0179,1.49,1.44,1.02
CC(=O)NCCCC[C@@H]1NC(=O)[C@@H]2C[C@H](C(=O)NCCCCN(C)C)[C@H](c3cccc(OCCO)c3)N2C1=O,-0.0339,0.344 (inactive),-0.269 (inactive),0.0043 (inactive),-0.874 (inactive),-0.451,-0.154,-1.28,0.0889,1.04
CC(C)C[C@@H]1NC(=O)[C@H]2C[C@@H](C(=O)NCCCCCCN)[C@@H](c3ccc(O)cc3)N2C1=O,0.0135,-0.875 (inactive),0.469 (inactive),0.553 (inactive),1.08 (inactive),0.569,0.243,1.07,0.339,0.553
COc1ccc(COC2OC[C@]3(C)[C@H]4C5=C(CN3C(=O)OC(C)(C)C)[C@H](C)C(CO)C(CO)C5CC[C@@H]24)cc1 (stereo not given in full),0.0447,-0.422 (inactive),0.669 (inactive),0.966 (inactive),1.99 (inactive),1.25,0.483,1.32,0.156,0.0407
CCCCC(=C=CC[C@@H](O)c1ccccc1OCCO)CCO,-0.235,-0.717 (inactive),-0.0652 (inactive),17.8 (active),0.905 (inactive),-0.488,0.0173,-0.873,0.286,0.134
C=CCNC(=O)[C@H]1[C@@H]2C(=O)O[C@@H](c3ccccc3)[C@@H](c3ccccc3)N2[C@@H](c2ccc(OCCO)cc2)[C@]12C(=O)N(C(=O)OCCOC)c1ccccc12,0.25,-2.05 (inactive),-0.478 (inactive),0.802 (inactive),9.23 (active),0.614,0.0925,0.895,0.497,1.95
CN1C(=O)C2C=CC(C(O)c3cc(C(F)(F)F)cc(C(F)(F)F)c3)N(N3CCCCC3)C2C1=O (stereo not given),0.209,0.401 (inactive),-0.15 (inactive),0.44 (inactive),-0.411 (inactive),-0.0121,0.0047,-0.083,0.502,0.035
